This is an account of results in PubChem BioAssay (Tox21).

Assay [1] concerns the target Voltage-gated inwardly rectifying potassium channel KCNH2 (Homo sapiens) (UniProt Q12809). In words: Human Ether-a-go-go-Related Gene (hERG) channel small molecule antagonists: fluorescence cell-based qHTS assay (AID 1671200).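 Further: hERG-expressing U2OS cells given a thallium stimulus after FluxOR II dye loading; series mostly up to about 77 µM.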 A digest of the protocol: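 Measured: Tl+ flux via fluorescence (480/540 nm) in hERG-expressing U2OS cells after 1 h dye loading at room temperature.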
Background: hERG is a cardiac potassium channel; its block is linked to QT prolongation.

Assay [2] deals with Cytochrome P450 3A4 (Homo sapiens) (UniProt P08684). In words: Cytochrome P450 Family 3 Subfamily A Member 4 (CYP3A4) small molecule antagonists: luciferase reporter qHTS assay (AID 1671201). Further: potency means the concentration at half of the fitted maximal effect. A digest of the protocol: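 Setup: enzyme-substrate mix, compound pin transfer, 10 min RT. Reaction: NADPH regeneration solution, 1 h RT. Readout: detection reagent stops turnover, luminescence measured after 20 min, expressed in relative luminescence units.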
(In general: Reporter assays use an easily measured gene product as a stand-in for the process of interest.)

Each structure is given as a SMILES string. Several values for one entry are separate records, joined by “and”; a condition that tells them apart may be missing. Identical values can stand only once. Inconclusive results are not listed. A call without a number means that no potency is given here. Some structures have more than one record in an assay (separate samples or runs), and their calls can disagree. Activity calls are given as the source filed them. The call rests on the fitted dose curve; in most records, active means well fitted curve in the direction sought with a large enough effect in the repeat runs; inconclusive means weak or mixed curves; inactive means no such curve, though single readings can be large; an effect the other way counts as inactive or inconclusive.
Further: nearly all actives have a fitted effect of over 50% in size.

Sequence of Cytochrome P450 3A4 (Homo sapiens) (P08684 whole entry, looked up): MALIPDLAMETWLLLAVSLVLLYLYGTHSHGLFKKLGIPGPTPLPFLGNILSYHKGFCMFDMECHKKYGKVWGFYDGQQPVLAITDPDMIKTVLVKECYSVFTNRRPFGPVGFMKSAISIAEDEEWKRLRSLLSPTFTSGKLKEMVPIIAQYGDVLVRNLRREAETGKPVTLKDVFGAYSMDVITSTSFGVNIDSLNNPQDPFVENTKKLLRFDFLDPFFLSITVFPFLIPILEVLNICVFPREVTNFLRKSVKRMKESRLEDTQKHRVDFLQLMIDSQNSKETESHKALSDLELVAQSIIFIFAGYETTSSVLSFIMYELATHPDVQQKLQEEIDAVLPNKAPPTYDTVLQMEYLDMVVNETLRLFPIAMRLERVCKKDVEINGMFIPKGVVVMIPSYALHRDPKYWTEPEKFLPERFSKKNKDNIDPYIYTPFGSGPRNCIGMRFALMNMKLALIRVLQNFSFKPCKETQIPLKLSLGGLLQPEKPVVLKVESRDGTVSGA
Sequence of Voltage-gated inwardly rectifying potassium channel KCNH2 (Homo sapiens) (Q12809 whole entry, looked up): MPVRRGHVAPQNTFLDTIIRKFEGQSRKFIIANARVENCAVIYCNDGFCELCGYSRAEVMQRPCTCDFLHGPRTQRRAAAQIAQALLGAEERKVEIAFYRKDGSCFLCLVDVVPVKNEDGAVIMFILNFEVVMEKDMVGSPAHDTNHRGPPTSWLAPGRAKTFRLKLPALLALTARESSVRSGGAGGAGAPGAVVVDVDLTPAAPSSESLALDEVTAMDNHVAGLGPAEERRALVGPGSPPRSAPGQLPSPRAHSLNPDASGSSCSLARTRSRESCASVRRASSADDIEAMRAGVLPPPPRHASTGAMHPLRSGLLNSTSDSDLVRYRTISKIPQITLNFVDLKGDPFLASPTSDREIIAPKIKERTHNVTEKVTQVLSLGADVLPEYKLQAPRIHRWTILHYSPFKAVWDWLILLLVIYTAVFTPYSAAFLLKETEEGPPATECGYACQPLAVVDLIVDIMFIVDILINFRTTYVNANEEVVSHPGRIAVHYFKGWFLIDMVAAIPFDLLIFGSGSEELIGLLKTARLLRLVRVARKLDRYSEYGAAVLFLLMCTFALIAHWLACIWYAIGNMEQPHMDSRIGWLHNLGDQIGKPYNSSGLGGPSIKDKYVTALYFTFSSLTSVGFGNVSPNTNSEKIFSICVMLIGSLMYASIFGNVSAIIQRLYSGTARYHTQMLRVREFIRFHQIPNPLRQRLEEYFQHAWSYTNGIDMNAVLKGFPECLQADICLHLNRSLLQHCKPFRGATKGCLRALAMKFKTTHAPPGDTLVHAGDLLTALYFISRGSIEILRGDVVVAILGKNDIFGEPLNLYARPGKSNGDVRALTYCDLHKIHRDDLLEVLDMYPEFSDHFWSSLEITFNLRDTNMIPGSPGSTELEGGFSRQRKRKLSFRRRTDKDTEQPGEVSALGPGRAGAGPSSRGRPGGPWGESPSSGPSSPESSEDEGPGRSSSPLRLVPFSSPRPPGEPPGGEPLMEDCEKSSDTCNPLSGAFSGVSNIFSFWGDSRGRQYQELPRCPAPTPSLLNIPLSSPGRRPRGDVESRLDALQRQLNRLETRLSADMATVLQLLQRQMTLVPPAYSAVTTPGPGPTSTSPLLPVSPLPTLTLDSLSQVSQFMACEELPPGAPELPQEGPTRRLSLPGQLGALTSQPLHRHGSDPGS

Regarding `O=C(O)CCCCCCCCCCC(=O)O`, the result in assay [1] was inactive. In assay [2], the Potency entry is “inactive”.

In the case of `FC(F)(F)c1ccc(Cl)c(Cl)c1`, the molecule was called inactive in assay [1]. The Potency entry in assay [2] was “inactive”.

As for `CN(C)CCCN`, the call in assay [1] was inactive. In assay [2], the Potency result was “inactive”.

For the molecule `C[C@H]1C[C@H]2[C@@H]3CCC4=CC(=O)C=C[C@]4(C)[C@@]3(F)[C@@H](O)C[C@]2(C)[C@@]1(O)C(=O)CO`, the molecule was classed as inactive in assay [1].

In the case of `O=C(O)c1ccc(C(=O)O)cc1`, in assay [1], the result was inactive. Besides, in assay [2], the Potency result is “inactive”.

As for `CCc1ccc(CCOc2ccc(CC3SC(=O)NC3=O)cc2)nc1` (stereo unspecified), the result in assay [1] was inactive.

As for `CCCCC(CC)COC(=O)C(C#N)=C(c1ccccc1)c1ccccc1` (stereo unspecified), the molecule was called inactive in assay [1].

On to `C=C(C)C(=O)OCCOCCOCCOC(=O)C(=C)C`, for which the result in assay [1] was inactive. Moreover, the Potency entry in assay [2] is “inactive”.

In the case of `NNc1nncc2ccccc12`, the call in assay [1] was inactive.

Consider `COCCCOc1ccnc(CS(=O)c2nc3ccccc3[nH]2)c1C` (stereo unspecified), for which the outcome in assay [1] was inactive.

As for `Nc1cc([N+](=O)[O-])ccc1O`, in assay [1], the molecule was classed as inactive. In addition, the Potency result in assay [2] was “inactive”.

With `CC1=C(C)S(=O)(=O)CCS1(=O)=O`, the molecule was classed as inactive in assay [1]. Moreover, the Potency result in assay [2] was “inactive”.

Consider `CC(O)COCC(C)O` (stereo unspecified), for which the molecule was called inactive in assay [1]. Also, the Potency entry in assay [2] is “inactive”.

Turning to `CCCSc1ccc2nc(NC(=O)OC)[nH]c2c1`, the molecule was classed as inactive in assay [1].

With `Oc1cccc2ccccc12`, the result in assay [1] was inactive.

With `OCc1cccnc1`, the molecule was classed as inactive in assay [1].

Regarding `O=c1[nH]c(=O)n([C@H]2C[C@H](O)[C@@H](CO)O2)cc1Br`, in assay [1], the call was inactive. Besides, the Potency result in assay [2] was “inactive”.

As for `Cc1ccc2oc(=O)ccc2c1`, in assay [1], the result was inactive. In assay [2], the Potency result was “inactive”.

For the molecule `CCc1cccc(C)c1N`, in assay [1], the outcome was inactive. Further, the Potency entry in assay [2] is “inactive”.

For the molecule `CCC(O)OCCCOC` (stereo unspecified), the outcome in assay [1] was inactive. The Potency entry in assay [2] is “inactive”.

Regarding `O=c1[nH]nnc2ccccc12`, in assay [1], the molecule was called inactive. For the same molecule, in assay [2], the Potency result was “inactive”.

For `Cc1ccc(N(C)C)cc1`, the molecule was classed as inactive in assay [1]. Besides, the Potency entry in assay [2] is “inactive”.

Turning to `O=C(O)CCCC[C@@H]1SC[C@@H]2NC(=O)N[C@@H]21`, the molecule was classed as inactive in assay [1]. In assay [2], the Potency result was “inactive”.

Regarding `O=S(=O)(O)c1ccc2ccccc2c1`, the call in assay [1] was inactive. The Potency result in assay [2] was “inactive”.

As for `O=S1(=O)CC=CC1`, the result in assay [1] was inactive. For the same molecule, the Potency entry in assay [2] was “inactive”.

Take `CC(=O)c1ccccc1`: the outcome in assay [1] was inactive. For the same molecule, the Potency result in assay [2] is “inactive”.

For the molecule `O=C(O)CC(C(=O)O)C(CC(=O)O)C(=O)O` (stereo unspecified), the call in assay [1] was inactive. Further, the Potency result in assay [2] is “inactive”.

Consider `CCCCCOC(C)=O`, for which the result in assay [1] was inactive. The Potency entry in assay [2] was “inactive”.

In the case of `CC(C)CC(=O)CC(C)C`, the call in assay [1] was inactive. For the same molecule, in assay [2], the Potency is 22.7 µM (active) and inactive.

On to `O=C(Oc1ccccc1)c1ccccc1`, for which the call in assay [1] was inactive. Besides, in assay [2], the Potency entry was “inactive”.

With `COS(C)(=O)=O`, the call in assay [1] was inactive. The Potency result in assay [2] was “inactive”.

Turning to `CCCCCC1=CCCC1=O`, the call in assay [1] was inactive. For the same molecule, in assay [2], the Potency entry was “inactive”.

`CC(C)c1ccc(S(=O)(=O)O)cc1`: the molecule was classed as inactive in assay [1]. For the same molecule, the Potency result in assay [2] was “inactive”.

Turning to `C#CCN(C)Cc1ccccc1`, in assay [1], the molecule was classed as inactive. In addition, the Potency entry in assay [2] was “inactive”.

Turning to `CCCCCCCCCC`, in assay [1], the result was inactive. The Potency result in assay [2] was “inactive”.

With `CCOC(=O)NNc1nncc2ccccc12`, in assay [1], the outcome was inactive. Also, the Potency entry in assay [2] was “inactive”.

Regarding `C=C(C)C(=O)O[C@H]1C[C@@H]2CC[C@@]1(C)C2(C)C`, in assay [1], the call was inactive. Besides, the Potency result in assay [2] was “inactive”.

For the molecule `OCC(CO)(CBr)CBr`, the outcome in assay [1] was inactive. In assay [2], the Potency result was “inactive”.

In the case of `O=C(O)c1ccccc1C(c1ccc(O)cc1)c1ccc(O)cc1`, in assay [1], the result was inactive. For the same molecule, the Potency result in assay [2] was “inactive”.

On to `CC(=O)CC(=O)Nc1ccccc1C`, for which, in assay [1], the outcome was inactive. In addition, the Potency entry in assay [2] was “inactive”.

For the molecule `Nc1ccccc1[N+](=O)[O-]`, the molecule was classed as inactive in assay [1]. For the same molecule, the Potency result in assay [2] was “inactive”.

With `CN(C)CCC(c1ccccc1)c1ccccn1` (stereo unspecified), the call in assay [1] was inactive. The Potency entry in assay [2] was “inactive”.

As to `O=C(O)c1cc(=O)c2c(OCC(O)COc3cccc4oc(C(=O)O)cc(=O)c34)cccc2o1`, the result in assay [1] was inactive. Besides, the Potency entry in assay [2] is “inactive”.

Take `O=P(OC(CCl)CCl)(OC(CCl)CCl)OC(CCl)CCl`: the call in assay [1] was inactive. In addition, the Potency in assay [2] is 706 nM (active) and 2.83 µM (active).

For `CCCCCCCCCCCCS`, the outcome in assay [1] was inactive. Also, the Potency entry in assay [2] was “inactive”.

`CCCCC(CC)CO` (stereo unspecified): in assay [1], the outcome was inactive. Besides, the Potency entry in assay [2] was “inactive”.

Take `c1ccc2scnc2c1`: the call in assay [1] was inactive. Also, in assay [2], the Potency result is “inactive”.
